A selection: hits, their analogues and other compounds. The true share with any hit is near 1.8%.
aDG glyco up: increases alpha dystroglycan glycosylation. Pro5-aDG cells, alpha-DG glycosylation AlphaScreen (IIH6); 0% Pro5, 100% B10-LARGE cell signal. activation, % at 10 µM. 360,000 compounds, 0.22% hits. AID 624168;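 active = activation of at least 8% versus controls, or a plate z-score of at least 8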;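 note: Pro5 are CHO cells carrying HIG-tagged alpha-DG that lacks glycosylation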
Bfl-1 A1 inh: inhibitors of the anti-apoptotic protein A1, read as caspase activation; MEF A1-2A-BIM cells, Caspase-Glo 3/7 luminescence, 3 h; percent of clofoctol response, vehicle zero; caspase activation, % (test concentration not listed); 330,000 compounds, 0.066% hits;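 active = over half of replicate activation scores above 10%, or exactly half above 10 with the replicate mean above 10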
AI-2 QS modul: modulates the Vibrio harveyi AI-2 quorum sensing system; Vibrio harveyi JMH597 AI-2 luminescence/OD600 ratio, 9 h; hits give low values; strain lacks LuxN and CqsS sensors; 0 = neutral-control median; activity change, % at 7.5 µM; 300,000 compounds, 0.4% hits; in the data active = activity change below about -75%, passing the limit was not always enough;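 note: luminescence divided by OD600 gain over 9 h not by final OD600 alone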
SUMO Mot1 rescue: inhibitors of SUMOylation pathway: yeast Mot1-301 growth rescue; growth rescue, % at 18.8 µM; 320,000 compounds, 1% hits; AID 2716; S. cerevisiae Mot1-301 growth rescue, ATP luminescence, 38.5C; percent above DMSO median, 100 means doubled;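 active = every valid replicate shows activation above 250% relative to neutral control wells; inactive = the rest, any valid replicate at or below 250%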;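 note: OY570 slx delta 5 strain wells were the positive control but not used for scaling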
ARNT-TACC3 inh: ARNT/TACC3 interaction disruption; Q9Y6A5; inhibition, % at 9.99 µM; 390,000 compounds, 0.66% hits; AlphaScreen His-ARNT PAS-B/GST-TACC3 binding, luminescence; TACC3 fragment carries E629A point mutation;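 active = mean inhibition of replicates at least 50% and at least half of replicates each reaching 50%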;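 note: 0% = complete ARNT plus TACC3 wells and 100% = ARNT alone without TACC3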
AlphaScreen ctr: counter-screen for ARNT/TACC3 inhibitors: AlphaScreen artifacts; His-ARNT PASB-GST AlphaScreen artifact counter-screen, luminescence; AC50, µM (series often up to 68 µM), inactives show at the top dose activity change, negative = signal decrease; 1,200 compounds, 50% hits; shares compounds with ARNT-TACC3 inh;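 active = every separate test run was called active for a drop in luminescence, with AC50 within twice the top valid dose, actives reach about 71 µM in these data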
* hit, by the source's call; i = inactive; u = inconclusive; x = no result given; + = active, no number; [ ] = dose if it differs, or a comment.

SMILES	aDG glyco up	Bfl-1 A1 inh	AI-2 QS modul	SUMO Mot1 rescue	ARNT-TACC3 inh	AlphaScreen ctr
COc1cc(C(=O)NCc2nnc(SCC(=O)Nc3nccs3)o2)cc(OC)c1OC	0	1	10	-4	69*	-15%
CCO/C=C1/C(=O)N(Cc2ccccc2)C(=O)c2ccccc21	0	0	35	-7	25*	0%
O=C(NCCCn1ccnc1)C(=O)NCC1OCCN1S(=O)(=O)c1ccc(F)cc1 (stereo not given)	4	1	40	7	58*	32µM*
CC1=Nn2c(nnc2-c2ccccn2)SC1	0	0	21	8	44*	-15%
C[C@@H]1CN([C@@H](C)CO)C(=O)c2cc(NC(=O)C3CC3)ccc2O[C@H]1CN(C)C(=O)Nc1ccc(F)cc1	x	x	x	x	55*	-5%[42 µM]
O=C(C1CCCCC1)N1[C@H](CO)[C@H]2c3ccccc3N(S(=O)(=O)c3ccccc3)C[C@H]21	x	x	x	x	17	x
O=C(NCCc1ccccc1)c1ccc(Cl)nc1	0	-2	-6	-3	-14	x
Cc1c(C)n(-c2ccccc2)c2ncnc(NCCCN(C)C)c12	0	0	1	0	-1	x
COc1ccccc1OCc1nc(C#N)c(NCCCn2ccnc2)o1	0	-1	6	-2	34*	-10%
CCC1CCCCN1S(=O)(=O)c1ccc(NC(=O)CSc2ncccc2C(=O)O)cc1 (stereo not given)	0	x	42	x	44*	14µM*
COc1cccc(C(=O)/C=C/c2ccc(OCC#N)c(OC)c2)c1	0	0	5	2	1	x
CN(Cc1cnc2nc(N)nc(N)c2n1)c1ccc(C(=O)NC(CCC(=O)O)C(=O)O)cc1 (stereo not given)	0	x	x	x	15*	-23%
CC(C)COCc1ccc(O)c2ncccc12	0	-1	37	14	67*	18µM*
Cn1cccc1C(=O)Nc1nc(-c2ccccn2)cs1	4	-8	u	62	63*	20µM*
CCc1c(C)sc(NC(=O)C2CC(c3c(F)cccc3Cl)=NO2)c1C#N (stereo not given)	0	1	4	-24	+	3%
COCCN(C(=O)CSc1nc2ccccc2c(=O)n1C(C)COC)c1c(N)n(Cc2ccccc2)c(=O)[nH]c1=O (stereo not given)	0	u	21	1	-2	x
O=C1C(Cl)=C(NCCc2ccccc2)C(=O)c2ccccc21	0	x	x	x	41	x
CCn1cc(C(=O)NCCCN2CCCC(C)C2)c(=O)c2cc(S(=O)(=O)N3CCc4ccccc4C3)ccc21 (stereo not given)	6	0	-11	-1	4	x
O=C(NCc1ccc2c(c1)OCO2)Nc1ccc(Cl)cc1	0	0	-61	-9	-5	x
COc1ccc(CCN(C)C2CCCN(C(=O)c3ccnn3C)C2)cc1OC (stereo not given)	0	1	22	2	2	x
COc1ccc(S(=O)(=O)Nc2ccc3c(c2)C(=O)N([C@H](C)CO)C[C@H](C)[C@H](CN(C)S(=O)(=O)c2ccc(C)cc2)O3)cc1	x	x	x	x	52*	-21%[38 µM]
O=C(N/N=C/c1ccccn1)c1ccc([N+](=O)[O-])cc1	0	1	33	-12	35	x
C[C@H]1CN([C@@H](C)CO)C(=O)Cc2cc(NC(=O)Nc3cccc4ccccc34)ccc2O[C@H]1CN(C)Cc1ccc(C(=O)O)cc1	x	x	x	x	24	x
OCCN1CCN(Cc2cc(Cl)c3cccnc3c2O)CC1	1	0	-13	-5	63*	8.5µM*
COc1ccc(-c2nc(SC)n(C)c(=O)c2C#N)cc1OC	0	0	23	4	-9	x
SMILES	aDG glyco up	Bfl-1 A1 inh	AI-2 QS modul	SUMO Mot1 rescue	ARNT-TACC3 inh	AlphaScreen ctr
O=c1[nH]c(N2CCOCC2)cc2ccccc12	0	-1	1	6	41*	-8%
C/C=C/c1ccc(OCCN2CCc3ccccc3C2)c(OC)c1	1	0	14	8	5	x
CC1CN(Cc2ccc(O)c3ncccc23)CC(C)O1 (stereo not given)	x	x	x	x	x	4.7µM*
CCCCCC(=O)Nc1ccc(-c2csc(C)n2)cc1	0	-2	11	-14	-7	x
Cc1nc(N2CCOCC2)c2c(C)c(C(=O)Nc3ccc(F)cc3Cl)sc2n1	0	0	8	19	-2	x
COc1ccc(NC(=O)CCNC(=O)Cn2cnc3ccccc3c2=O)cc1OC	0	-1	29	187	-2	x

Assay outcomes from PubChem.
